Results: PubChem BioAssay (NCATS)
Results filed as inconclusive are left out. Unmarked numbers belong to inactive results. Activity calls are given as the source filed them. Calls follow the shape of the dose curve; as a rule, active = well fitted activation curve with a large enough effect; inconclusive = small, poorly fitted or top-dose-only effect; inactive = no such curve, though single readings can be large or run the other way. Starred links: 1 amine or outer side, 2 acyl side, 3 side chain; linkers in the order of their positions; H or OH if unused. Positions of bridges follow the written chain, without caps; N, C: chain ends. Non-standard residues stand in square brackets, D forms with d. Residues, ends and D or L forms follow the SMILES beside them. ξ: configuration not given here. *: point of attachment. X3 = C[C@@H](Oc1ccc([C@H](N[*:1])C(=O)[*:2])cc1)[C@]1(/C=C\C(=O)[*:3])CO1; d(aIle) = CC[C@H](C)[C@@H](N)C(=O)O; X2 = CC(C)[C@@H](O)C(C)C(=O)*; ξNMeF = CNC(Cc1ccccc1)C(=O)O; ξT = CC(O)C(N)C(=O)O; ξS = NC(CO)C(=O)O

target: Nuclear receptor subfamily 1 group I member 3 (Homo sapiens) (UniProt Q14994); experiment: qHTS for Constitutive Androstane Receptor (CAR) Agonist screened against the NCATS CANVASS Library (AID 1347373); conditions: HepG2-hCAR-CYP2B6 luciferase reporter, ONE-Glo luminescence; series mostly up to 46.1 µM; activation: at the top concentration;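 also: every well also contained 1.5 µM PK11195 alongside the test compound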; as to activation: 0% is about no effect
Sequence (Q14994 whole entry, looked up): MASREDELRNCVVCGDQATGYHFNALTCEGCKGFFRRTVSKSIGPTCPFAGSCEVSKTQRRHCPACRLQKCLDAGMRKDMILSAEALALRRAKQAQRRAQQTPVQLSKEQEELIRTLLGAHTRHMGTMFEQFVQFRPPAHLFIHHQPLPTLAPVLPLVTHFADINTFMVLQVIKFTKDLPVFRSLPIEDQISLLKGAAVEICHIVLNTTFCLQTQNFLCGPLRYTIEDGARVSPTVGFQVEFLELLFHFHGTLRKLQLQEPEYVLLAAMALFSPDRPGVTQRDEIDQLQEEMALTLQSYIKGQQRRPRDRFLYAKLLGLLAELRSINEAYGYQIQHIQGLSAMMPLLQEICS
From the text: Natural products and their derivatives continue to be wellsprings of nascent therapeutic potential. However, many laboratories have limited resources for biological evaluation, leaving their previously isolated or synthesized compounds largely or completely untested. To address this issue, the Canvass library of natural products was assembled (https://tripod.nih.gov/canvass), in collaboration with academic and industry researchers, for quantitative high-throughput screening (qHTS) across a diverse set of cell-based and biochemical assays. The pure (>85% purity by liquid chromatography/mass spectrometry [LC/MS]) Canvass library of 346 natural products were submitted by 45 academic laboratories and companies around the world. We collected pure natural products to circumvent deconvolution and structure elucidation due to time and resource limitations. The library was formatted into 1536-well plates and evaluated in 50 qHTS (in an 11-pnt concentration series) bioassays with broad scope of disease-relevant mechanisms. The resulting data set from 50 different assays was then systematically analyzed to identify overall trends and specific natural products with interesting biological activities. Reported herein are the results of each individual qHTS and their corresponding assay protocol. The constitutive androstane receptor (CAR) is a nuclear receptor which regulates multiple drug metabolizing enzymes (DMEs) and transporters. Activating CAR will generally increase the transcription and subsequent translation of CYP2B6 and CYP3A4. These two DMEs represent about 50% of the drug metabolizing potential in the body. […] Recently, there have also been studies performed indicating CARs role in energy metabolism and cancer therapy. Therefore, inducing or inhibiting CAR's activity could have a potential effect on diabetes and/or cancer. National Center for Advancing Translational Sciences (NCATS), Rockville, MD National Institute of Health (NIH), Bethesda, Maryland
Material: A double-stable (hCAR and CYP2B6-2.2kb) transfected cell line, derived from human hepatoma (HepG2) cells, was utilized for the duration of the quantitative high-throughput screens. The HepG2-CYP2B6-hCAR cells suspended in DMEM culture medium supplemented with 10% FBS, 5 ug/mL blasticidin, 0.5 mg/mL geneticin, 100 U/mL penicillin and 100 ug/mL streptomycin. CAR Agonist assay protocol: 1. In a 1536 well, tissue culture treated white solid bottom plates (Greiner Bio-One North America), 4 uL of engineered HepG2-hCAR-CYP2B6 cell solution (final concentration 2500 cells / well) was dispensed using the Multidrop Combi dispenser (Thermo Fisher Scientific). 2. The assay plates were incubated for 4hr at 37C, 5% CO2 to allow the cells to acclimate and attach. 3. Compounds were pin transferred (~23 nL volume) to the assay plates via Wako Pin-tool (Wako Automation, Richmond VA) equipped with a 1536 pin head. The compounds were transferred to columns 5-48 resulting in a final concentration ranging from 0.6nM to 92uM. 4. One uL of PK11195, was added using a Flying Reagent Dispenser to generate a final concentration of 1.5uM PK11195 inside each well. 5. The assay plates were incubated at 37C, 5% CO2 for 24hr. 6. To measure cell viability, 1 uL of CellTiter-Fluor (Promega) reagent was then added to the assay plates (column 1-48, rows 1-32). The assay plates were incubated for 1hr at 37C, 5% CO2. 7. A first readout of fluorescence signal was acquired via the ViewLux (PerkinElmer) plate reader using a FITC dichroic mirror, excitation 405/10 nm filter, and emission 540/25 nm filter; and using 65 light energy, 1 second exposure, and 2x binning settings. 8. To measure CAR activation, 4 uL of ONE-Glo reagent (Promega) was added to the assay plates (column 1-48, rows 1-32). The assay plates were further incubated at room temperature for 30 min. 9. A second readout of luminescence signal was acquired via the ViewLux plate reader using a clear emission filter, 10 second exposure, 2x binning settings. […]
Potency is read from the fitted curve at half-maximal effect.

Row | SMILES | activation | Potency
1 | C=C[C@H]1CN2CCc3c([nH]c4cccc(OC)c34)[C@@H]2C[C@@H]1/C(=C\OC)C(=O)OC | 12.4% | –
2 | O[C@H]1C=C[C@@]23CCN(Cc4cc5c(cc42)OCO5)[C@@H]3C1 | 1.06% | –
3 | C[C@]12CC(O)C3[C@@H](CC[C@@H]4C[C@@H](O)CC[C@]34CO)[C@@]1(O)CC[C@@H]2C1=CC(=O)OC1 (stereo not given in full) | -13.7% | –
4 | CC[C@H]1CN2CCc3c([nH]c4cccc(OC)c34)[C@@H]2C[C@@H]1/C(=C\OC)C(=O)OC | 5.14% | –
5 | c1ccc2nc3c(cc2c1)[nH]c1ccccc13 | – | 18.6 µM (active)
6 | C/C(=C\[C@H](C)C(=O)C[C@H](O)CC1CC(=O)NC(=O)C1)[C@@H]1OC(=O)/C=C/CC/C=C/C=C/[C@@H]1C | -7.07% | –
7 | CO[C@H]1C[C@H](O[C@H]2[C@@H](O)C[C@H](O[C@H]3CC[C@]4(C=O)[C@H]5CC[C@]6(C)C(C7=CC(=O)OC7)CC[C@]6(O)[C@@H]5CC[C@]4(O)C3)O[C@@H]2C)O[C@H](C)[C@H]1O[C@H]1C[C@@H](OC)[C@@H](O[C@@H]2O[C@H](CO)[C@@H](O)[C@H](O)[C@H]2O)[C@@H](C)O1 (stereo not given in full) | -17.7% | –
8 | CO[C@@]12c3c(C)cc(O)c4c(=O)occ(c34)C(=O)[C@@H]1[C@]13COC(=O)c4c(O)cc(C)c(c41)C(=O)[C@H]2[C@@H]3OC(C)=O | 1.15% | –
9 | CC[C@@H]1CN2CCc3c([nH]c4cccc(OC)c34)[C@@H]2C[C@@H]1/C(=C\OC)C(=O)OC | 3.5% | –
10 | CCCCC1CC[C@H]2CCCC(CCC)N12 (stereo not given in full) | -5.14% | –
11 | CC[C@H](C)[C@H]1NC(=O)[C@@H](NC(=O)C(C)[C@H](O)C(C)C)[C@@H](C)OC(=O)C2COC(=O)CNC(=O)/C=C\[C@]3(CO3)[C@@H](C)Oc3ccc(cc3)[C@H](NC1=O)C(=O)N(C)C(Cc1ccccc1)C(=O)NC(C(C)O)C(=O)N2 (stereo not given in full) (X2-T[d(aIle)][X3][ξNMeF][ξT][ξS]; ester 1-C; linker 3-6 via G) | -1.62% [at 27.5 µM] | –
12 | CC(C)CC1C(=O)O[C@H](C(C)C)C(=O)N(C)C(CC(C)C)C(=O)O[C@@H](C(C)C)C(=O)N(C)C(CC(C)C)C(=O)O[C@H](C(C)C)C(=O)N(C)C(CC(C)C)C(=O)O[C@@H](C(C)C)C(=O)N1C (stereo not given in full) | -8.28% | –
13 | C1=C2CCCN[C@H]2C2CC1[C@H]1CCCCN1C2 (stereo not given in full) | -2.76% | –
14 | C=C(C)[C@H]1C(=O)c2c3c(cc4c5c(n1c24)[C@@]1(C)[C@@H](CC[C@H]2[C@](C)(/C=C/C=C(\C)C(=O)O)[C@@H](O)CC[C@@]21C)C5)C1=CC(C)(C)OC(C)(C)[C@H]1[C@@H]3O | -9.34% | –
15 | COC1=C(C2=C(OC)C(=O)c3cc4c(c(O)c3C2=O)C(=O)O[C@H](C)C4)C(=O)c2c(cc3c(c2O)C(=O)O[C@H](C)C3)C1=O | 1.26% [at 15.4 µM] | –
16 | CCCC[C@@H]1CC[C@H]2CCCC(CCCO)N12 (stereo not given in full) | -4.63% | –
17 | C/C=C1/CN2CC[C@]34C(=C(C(=O)OC)[C@H]1C[C@H]23)Nc1ccccc14 | -12.3% | –
18 | CCC(=O)N[C@@H](C[C@H](C)C(Cl)(Cl)Cl)C(=O)N1C(=O)C=C(OC)[C@@H]1C[C@H](C)C(Cl)Cl | -16.7% | –

Row | SMILES | activation | Potency
19 | CCCC[C@@H](C)/C=C1/CN2CCC[C@H]2[C@@](C)(O)[C@@H]1O | -1.87% | –
20 | COC1C(O)C(C)OC(OC2C(Oc3cccc4c(O)c5c(=O)oc6ccc(C)c7c(=O)oc(c34)c5c67)OC(C)C(O)C2O)C1O (stereo not given) | -14.8% | –
21 | C=C[C@]12C=CCN3CC[C@@]4(c5ccccc5NC(=O)[C@@H]4C1)[C@@H]32 | -3.75% | –
22 | C/C=C(\C)C(=O)O[C@@H]1[C@@H](O)[C@@H]2O[C@H]3[C@H](O[C@@H](CCCCC)CCCCCCC(=O)CCC(=O)OC[C@@H](O2)[C@H]1OC(=O)/C=C/c1ccccc1)O[C@H](C)[C@H](OC(C)=O)[C@@H]3O | -9.8% | –
23 | C/C=C1/CN2C3CC1C1=CCC(=O)N4c5ccccc5[C@@]3(C[C@@H]2C2=C[C@H]3C5CC6N(CC[C@@]67c6ccccc6N(C2=O)[C@@H]37)C/C5=C/C)[C@H]14 (stereo not given in full) | -17.3% | –
24 | C[N+](C)(C)CCc1c[nH]c2ccccc12 | 1.69% | –
25 | CO[C@@H](/C=C/CC/C=C/C(=O)O)[C@@H](O)[C@H](C)/C=C(\C)[C@H](O)[C@H](C)C(=O)CCCC1CC(=O)NC(=O)C1 | 2.64% | –
26 | CO[C@H]([C@@H](C)[C@H]1O[C@]1(C)C[C@H](C)/C=C/C=C(\C)[C@H]1O[C@@H](CC(=O)O)CC[C@@H]1C)[C@@H](C)O | – | 0.105 µM (active)
27 | C[C@]12CC(O)C3[C@@H](CCC4C[C@@H](O)CC[C@@]43CO)[C@@]1(O)CC[C@@H]2C1=CC(=O)OC1 (stereo not given in full) | -9.91% | –
28 | CC[C@]12C=CCN3CC[C@]4(C(=C(C(=O)OC)C1)Nc1ccccc14)[C@@H]32 | 1.63% | –
29 | C=CC(C)(C)[C@@]12C[C@H]3C(=O)N/C(=C\c4cnc[nH]4)C(=O)N3[C@@H]1Nc1ccccc12 | -3.49% | –
30 | CO[C@H]1[C@H](O[C@H]2CC[C@]3(C=O)[C@H]4CC[C@]5(C)[C@@H](C6=CC(=O)OC6)CC[C@]5(O)[C@@H]4CC[C@]3(O)C2)O[C@H](C)[C@H](O)[C@@H]1OC | -20.7% | –
31 | C[C@]12CCC3[C@@H](CC[C@@H]4C[C@@H](O)CC[C@]34CO)[C@@]1(O)CC[C@@H]2C1=CC(=O)OC1 (stereo not given in full) | -15.6% | –
32 | C/C=C1/CN2CC[C@@]34c5ccccc5N(C)[C@@H]3[C@@H]2C[C@@H]1[C@H]4C(=O)OC | 4.37% | –
33 | C=CC(C)(C)[C@@]12C[C@H]3C(=O)N/C(=C/c4cnc[nH]4)C(=O)N3[C@@H]1Nc1ccccc12 | -3.5% | –
34 | C/C=C/[C@@H]1[C@H]2C[C@@H](C)CC[C@@H]2C(C)=C[C@H]1C(=O)c1c(O)c(-c2ccc(O)cc2)c[nH]c1=O | 11.9% | –
35 | CC[C@@H]1CN2CCC3(Nc4cccc(OC)c4C3=O)[C@@H]2C[C@@H]1/C(=C\OC)C(=O)OC (stereo not given in full) | -6.29% | –
